HTT-AS promoter = Primary qHTS for Identification of Small Molecule Activators of Huntingtin-Antisense Promoter Activity; Potency, µM (doses to about 57.5 µM), usual class: activators; actives 0.24% (n = 48,000); HEK293 HTT-AS promoter firefly luciferase reporter, 24 h; response scale: percent change from vehicle, -100% = no light; AID 1508624, 2021; further: nearly all actives have a fitted effect of over 55% in size
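Luminescence was read after Dual-Glo reagent and a 10 min room-temperature incubation. Values were normalized to vehicle (0% activity) and zero RLU (-100% activity). Reporter HEK293 cells had been exposed to compounds (up to 57.5 uM final) for 24 h.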
DRV1 agonist = qHTS for Agonists of Human Resolvin D1 Receptor DRV1 | Probable G-protein coupled receptor 32 (Homo sapiens), O75388 | CHO-K1 GPR32 beta-arrestin PathHunter luminescence, 90 min; zero percent set by DMSO-only wells | activation, % at 76.9 µM | actives 2.5% (n = 48,000) | AID 1346428, 2018;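 active means activation of at least 60% and not above a set upper limit, about 1 call in 100 departs from these limits; inconclusive means activation of 40% to 60%, or above that upper limit; inactive means activation under 40%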
Target sequence (O75388 whole entry, looked up): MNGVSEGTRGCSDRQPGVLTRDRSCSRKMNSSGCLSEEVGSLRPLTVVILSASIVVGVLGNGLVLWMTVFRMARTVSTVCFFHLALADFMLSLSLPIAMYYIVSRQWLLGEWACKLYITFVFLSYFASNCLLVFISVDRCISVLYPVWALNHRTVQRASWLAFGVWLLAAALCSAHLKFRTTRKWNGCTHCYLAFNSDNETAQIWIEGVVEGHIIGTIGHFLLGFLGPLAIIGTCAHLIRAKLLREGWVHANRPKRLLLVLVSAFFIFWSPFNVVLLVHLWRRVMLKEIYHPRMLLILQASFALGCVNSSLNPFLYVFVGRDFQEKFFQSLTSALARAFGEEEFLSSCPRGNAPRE
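Using DMSO wells as EC0, agonist-induced signal was taken as chemiluminescence from beta-Gal reconstituted upon beta-arrestin recruitment to GPR32 in CHO-K1 cells after 90 min compound treatment.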
HTT prom inh = Primary qHTS for Identification of Small Molecule Inhibitors of Huntingtin Promoter Activity. actives 0.93% (n = 48,000). AID 1508623, 2021. HEK293 HTT promoter firefly luciferase reporter, 24 h. Potency, µM (highest dose often 57.5 µM), most hits filed as inhibitors; further: nearly all actives have a fitted effect of over 50% in size
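Firefly luciferase signal from promoter-reporter HEK293 cells was scaled between vehicle (0%) and zero RLU (-100%). Compounds were tested at final concentrations of up to 57.5 uM over 24 h at 37 degrees C. PTC124 at 50 uM final served as control inhibitor.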
Of the large screens only hits and unclear results are named; the others gave an inactive call; ! = a repeat was not active. An excerpt weighted towards active compounds, which were near 3.7% of everything screened. Unless noted, the call rests on the fitted dose curve; in most records, active means well fitted curve in the direction sought with a large enough effect; inconclusive means small, poorly fitted or top-dose-only effect, or another doubt; inactive means no such curve, though single readings can be large; an effect the other way counts as inactive or inconclusive.

O=C(NC1CCCC1)c1c[nH]c2ccc(S(=O)(=O)Nc3cccc(C(F)(F)F)c3)cc2c1=O	DRV1 agonist 82, HTT prom inh inconclusive
COc1cc(OC)cc(-c2ccc3ncc4ccc(=O)n(-c5ccc(N6CCNCC6)c(C(F)(F)F)c5)c4c3c2)c1	HTT prom inh inconclusive (no result: DRV1 agonist)
Cc1cc(Br)ccc1NC(=O)c1coc(=O)c2ccccc12	DRV1 agonist 71.9, HTT prom inh inconclusive
CCN(CC)CCNC(=O)c1ccc2nc(-c3ccccc3)c(-c3ccc(CN4CCC(n5c(=O)[nH]c6ccccc65)CC4)cc3)nc2c1	HTT prom inh inconclusive (no result: DRV1 agonist)
Cc1c(Cl)ccc2sc(N3CCN(C(=O)C(C)C)CC3)nc12	DRV1 agonist inconclusive
Cc1cc(C)c(NC(=O)Nc2ccc3snnc3c2)c(C)c1	DRV1 agonist 62.8, HTT prom inh inconclusive
CC(=O)c1cccc(NC(=O)c2noc3c2CSc2ccccc2-3)c1	HTT-AS promoter 1.41µM
Clc1cccc(-c2nnnn2Cc2cccnc2)c1Cl	none (no result: DRV1 agonist)
CC(C)c1ccc(NC(=O)c2ccc(F)c(S(=O)(=O)N3CCN(c4ccccc4F)CC3)c2)cc1	HTT prom inh inconclusive
COc1ccc(S(=O)(=O)NCc2cccn2Cc2cccc(C)c2)cc1OC	none
COc1cccc(C(=O)NCCc2sc(-c3cccc(C)c3)nc2C)c1	none
CC(C)NCC(O)c1ccc2ccccc2c1 (configuration not stated)	DRV1 agonist 68.2
Cc1ccc(CNc2oc(-c3ccc(COc4ccc(C)cc4)o3)nc2C#N)cc1	HTT prom inh inconclusive
CC1=C(C(=O)Nc2ccc(Cl)cc2)C(c2ccccc2)n2ncc(C(=O)Nc3ccccc3)c2N1 (configuration not stated)	HTT prom inh 25.1µM
Cc1ccc(C(=O)Nc2ccccc2)cc1S(=O)(=O)Nc1ccccc1	DRV1 agonist 94.8
CN(C)c1ccc(Nc2nc(N)n(C(=O)c3c(F)cccc3F)n2)cc1	HTT-AS promoter 24.3µM (no result: DRV1 agonist)
CCc1ccc2nc(N3CCC(C(=O)O)CC3)sc2c1	HTT prom inh 10µM
CC(C)CCNS(=O)(=O)c1ccc(N2CCCCS2(=O)=O)cc1	HTT prom inh 14.1µM
CCOc1ccc(C(=O)NCCc2sc(-c3ccc(OC)c(OC)c3)nc2C)cc1	none
C[C@@H]1C[C@H]2[C@@H]3CCC4=CC(=O)C=C[C@]4(C)[C@@]3(F)[C@@H](O)C[C@]2(C)[C@@]1(O)C(=O)COC(=O)c1ccncc1	none
C=CCNc1nc(NCC=C)nc(N2CCN(C(c3ccc(F)cc3)c3ccc(F)cc3)CC2)n1	none
C=CC(=O)N1CCC[C@@H](n2nc(-c3ccc(Oc4ccccc4)cc3)c3c(N)ncnc32)C1	none (no result: DRV1 agonist)
Cc1cc(O)c(C)c(C)c1O	none
COc1ccc2cc([S+]([O-])Cc3ncc(C)c(OC)c3C)nc2c1	none
CC(CN1c2ccccc2Sc2ccccc21)N(C)C (configuration not stated)	DRV1 agonist 108!
CCc1ccc(NC(=O)CSc2nc3n[nH]c(C)c3c(=N)n2-c2ccccc2C)cc1	DRV1 agonist 61.7, HTT prom inh inconclusive
Cc1cccc(C)c1NC(=O)CSc1nc2ccccc2c2nc(CCc3c(C)n[nH]c3C)nn12	none
Cc1nc(-c2ccc(F)cc2)sc1CCNC(=O)c1ccccc1C(F)(F)F	none
COc1ccc(Cl)cc1NC(=O)CSc1nnc2[nH]c(=O)cc(C)n12	none
O=C(Nc1cccc(C(F)(F)F)c1)c1ccc(F)c(S(=O)(=O)N2CCc3ccccc3C2)c1	HTT prom inh 28µM
O=C(O)CCCn1cc(NC(=O)COc2ccccc2F)cn1	none
CCOC(=O)c1cnc2ccc(C)cc2c1Nc1ccc(N(CC)CC)cc1	HTT prom inh 25.1µM
C=CC(=O)Nc1cc(NC(=O)c2ccc(C)c(NC(=O)c3ccno3)c2)cc(C(F)(F)F)c1	HTT prom inh inconclusive (no result: DRV1 agonist)
CCc1ccccc1-n1c(SCC(=O)Nc2ccc(C)cc2)nc2n[nH]c(C)c2c1=N	HTT prom inh inconclusive
COc1ccc(C)cc1NC(=O)N1CCC(CN2CCOCC2)CC1	none
Cc1cc(C)cc(NC(=O)Cn2nnc(C(=O)Nc3cc(C)cc(C)c3)c2N)c1	DRV1 agonist 83.6, HTT prom inh inconclusive
Cc1ccc(Cn2c(CO)cnc2SCC(=O)NCc2ccccc2Cl)cc1	none (no result: HTT-AS promoter, HTT prom inh)
CCCCN(CC)C(=O)C1CCCN(c2ncnc3onc(C)c23)C1 (configuration not stated)	HTT prom inh inconclusive
O=C(Nc1ccc(O)c(-c2nc3ccccc3o2)c1)c1ccco1	DRV1 agonist 84.1
C=C1C(=O)OC(CCCCCCCC)C1C(=O)O (configuration not stated)	none (no result: DRV1 agonist)
Cc1ccc(C(=O)Nc2ccccc2)cc1S(=O)(=O)Nc1ccc(Br)cc1	DRV1 agonist inconclusive, HTT prom inh inconclusive
CCS(=O)(=O)Nc1ccc2[nH]c(O)c(C(=Nc3ccc(CN4CCCCC4)cc3)c3ccccc3)c2c1	HTT prom inh inconclusive (no result: DRV1 agonist)
O=C(Cc1ccc(-c2ccc(OCCN3CCOCC3)cc2)cn1)NCc1ccccc1	HTT prom inh inconclusive (no result: DRV1 agonist)
Cc1cccc(N2CCN(C(=O)c3ccc4nc(N5CCC(C)CC5)sc4c3)CC2)c1C	HTT prom inh 2.51µM
NC(=O)c1ccc(N(C(N)=O)c2c(F)cccc2F)nc1-c1ccc(F)cc1F	none (no result: DRV1 agonist)
Cc1cc(OCC(=O)Nc2cnn(CCCC(=O)O)c2)ccc1Cl	DRV1 agonist 82.2
Cc1ccc2c(c1)-c1c(cnn1CC(=O)N1CCN(c3ccccc3F)CC1)CO2	none
CCOc1ccc(NC(C)=O)cc1	none
CCn1c(=O)c2c(nc(C=Cc3ccc(OC)c(OC)c3)n2C)n(CC)c1=O	none
CCN1CCN(c2ccc(NS(=O)(=O)c3c(C)nc4sccn4c3=O)cc2Cl)CC1	HTT prom inh 15.8µM
COc1ccccc1CNC(=O)c1ccc2nc(N3CCCCC3)sc2c1	HTT prom inh inconclusive
O=C(NCc1cccc(Cl)c1)c1ccc2nc(N3CCCCC3)sc2c1	HTT prom inh inconclusive
Nc1ncnc2ccccc12	none (no result: DRV1 agonist)
CN1CC(=O)NC1=N	none
CCCN(C(=O)Cc1c(C(=O)O)[nH]c2ccc(Cl)cc12)c1ccc(OCC)cc1	DRV1 agonist inconclusive
CC[C@@H]([C@H](C)O)n1ncn(-c2ccc(N3CCN(c4ccc(OC[C@@H]5CO[C@@](Cn6cncn6)(c6ccc(F)cc6F)C5)cc4)CC3)cc2)c1=O	DRV1 agonist 67.7
Cc1c(Cl)cccc1NC(=O)c1ccc2snnc2c1	none
CCOc1ccccc1N1CC(c2nc3ccccc3n2CCCOc2ccc(OC)cc2)CC1=O (configuration not stated)	none
C[C@@H](CN(C)C)CN1c2ccccc2Sc2ccccc21	DRV1 agonist inconclusive
O=C(CSc1ncc(CO)n1Cc1ccccc1)Nc1ccc(C(F)(F)F)cc1	DRV1 agonist 117.6, HTT prom inh inconclusive
